Measured values taken from publication PMC11024108.

Columns and labels:
Assay in all cases: cross-link between two proteins; cross-linking mass spectrometry
[1] = target: NADPH:adrenodoxin oxidoreductase, mitochondrial (UniProt P22570)
[2] = target: Neurofascin (UniProt Q810U3)
[3] = target: Neuronal pentraxin receptor (UniProt Q99J85)
[4] = target: Neuronal-specific septin-3 (UniProt Q9Z1S5)
[5] = target: Septin-11 (UniProt Q8C1B7)
[6] = target: Septin-6 (UniProt Q9R1T4)
[7] = target: Septin-8 (UniProt Q8CHH9)
[8] = target: Septin-9 (UniProt Q80UG5)
[9] = target: Neutral alpha-glucosidase AB (UniProt Q14697)
[10] = target: Non-POU domain-containing octamer-binding protein (UniProt Q99K48)
[11] = target: Non-selective voltage-gated ion channel VDAC2 (UniProt P45880)
[12] = target: Non-selective voltage-gated ion channel VDAC3 (UniProt Q9Y277)
[13] = target: Nucleosome assembly protein 1-like 4 (UniProt Q78ZA7)
[14] = target: Osteopetrosis-associated transmembrane protein 1 (UniProt Q86WC4)
[15] = target: Peptidyl-prolyl cis-trans isomerase B (UniProt P23284)
[16] = target: Peroxiredoxin-2 (UniProt Q61171)
[17] = target: Peroxiredoxin-4 (UniProt Q13162)
[18] = target: Peroxisomal bifunctional enzyme (UniProt Q08426)
[19] = target: Phosphoglycerate mutase 1 (UniProt Q9DBJ1)
[20] = target: Plasma membrane calcium-transporting ATPase 4 (UniProt Q6Q477)
[21] = target: Polymerase delta-interacting protein 2 (UniProt Q9Y2S7)
[22] = target: Potassium voltage-gated channel subfamily A member 2 (UniProt P63141)
[23] = target: Prefoldin subunit 5 (UniProt Q99471)
[24] = target: Prostaglandin E synthase 2 (UniProt Q9H7Z7)
[25] = target: Proteasome activator complex subunit 2 (UniProt P97372)
[26] = target: Proteasome subunit alpha type-6 (UniProt P60900)
[27] = target: Proteasome subunit alpha type-6 (UniProt Q9QUM9)
[28] = target: Proteasome subunit alpha type-7 (UniProt Q9Z2U0)
Proteasome subunit alpha type-7, sequence (Q9Z2U0 whole entry): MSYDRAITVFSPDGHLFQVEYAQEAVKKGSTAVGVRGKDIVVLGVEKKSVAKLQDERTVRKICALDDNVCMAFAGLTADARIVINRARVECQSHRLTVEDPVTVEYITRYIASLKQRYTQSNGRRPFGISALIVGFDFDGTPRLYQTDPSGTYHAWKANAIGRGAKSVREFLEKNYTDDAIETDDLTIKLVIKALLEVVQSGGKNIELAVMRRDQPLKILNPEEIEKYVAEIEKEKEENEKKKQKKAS

Phosphoglycerate mutase 1, sequence (Q9DBJ1 whole entry): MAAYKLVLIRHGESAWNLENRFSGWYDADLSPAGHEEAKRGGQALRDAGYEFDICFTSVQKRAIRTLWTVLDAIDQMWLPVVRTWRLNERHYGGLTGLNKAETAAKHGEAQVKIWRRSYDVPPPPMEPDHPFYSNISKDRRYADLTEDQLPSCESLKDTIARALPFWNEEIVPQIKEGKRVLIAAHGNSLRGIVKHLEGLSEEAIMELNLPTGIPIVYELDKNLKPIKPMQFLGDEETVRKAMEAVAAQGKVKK
Proteasome activator complex subunit 2, sequence (P97372 whole entry, one chain of several): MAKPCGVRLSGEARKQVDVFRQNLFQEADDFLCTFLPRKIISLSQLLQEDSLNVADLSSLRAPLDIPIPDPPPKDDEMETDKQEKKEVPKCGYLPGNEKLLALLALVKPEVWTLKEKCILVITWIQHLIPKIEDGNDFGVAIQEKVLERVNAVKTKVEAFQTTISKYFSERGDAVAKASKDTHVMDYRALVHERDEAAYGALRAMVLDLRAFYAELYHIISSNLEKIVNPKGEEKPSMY
Peroxiredoxin-4, sequence (Q13162 whole entry): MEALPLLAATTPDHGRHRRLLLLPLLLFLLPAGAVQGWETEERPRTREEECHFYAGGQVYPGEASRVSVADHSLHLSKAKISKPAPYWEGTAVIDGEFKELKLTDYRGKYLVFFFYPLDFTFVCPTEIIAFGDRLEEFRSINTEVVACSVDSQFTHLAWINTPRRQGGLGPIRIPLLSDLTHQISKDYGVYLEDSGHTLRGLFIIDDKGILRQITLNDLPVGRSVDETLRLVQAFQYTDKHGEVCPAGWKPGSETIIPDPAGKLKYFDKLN
Peroxisomal bifunctional enzyme, sequence (Q08426 whole entry): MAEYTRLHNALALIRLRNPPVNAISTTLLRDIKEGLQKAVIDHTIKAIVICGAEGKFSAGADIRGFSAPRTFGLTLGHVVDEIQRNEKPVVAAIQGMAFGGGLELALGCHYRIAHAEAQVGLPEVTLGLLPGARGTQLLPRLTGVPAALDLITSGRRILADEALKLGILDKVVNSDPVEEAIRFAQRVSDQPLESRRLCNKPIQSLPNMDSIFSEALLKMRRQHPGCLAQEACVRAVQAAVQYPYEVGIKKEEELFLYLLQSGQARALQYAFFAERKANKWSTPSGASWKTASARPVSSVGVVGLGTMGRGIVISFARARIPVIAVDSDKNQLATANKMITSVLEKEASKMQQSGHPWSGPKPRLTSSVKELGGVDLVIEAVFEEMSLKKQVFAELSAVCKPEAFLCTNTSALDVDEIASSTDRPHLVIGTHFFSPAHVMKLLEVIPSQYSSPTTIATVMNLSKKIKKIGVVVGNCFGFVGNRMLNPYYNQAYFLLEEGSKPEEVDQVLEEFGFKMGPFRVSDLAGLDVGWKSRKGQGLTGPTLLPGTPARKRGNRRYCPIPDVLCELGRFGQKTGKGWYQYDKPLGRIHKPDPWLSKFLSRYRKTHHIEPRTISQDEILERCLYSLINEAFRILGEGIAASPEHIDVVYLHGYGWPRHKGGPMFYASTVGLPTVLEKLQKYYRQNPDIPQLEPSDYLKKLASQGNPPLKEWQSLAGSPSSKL
Osteopetrosis-associated transmembrane protein 1, sequence (Q86WC4 whole entry): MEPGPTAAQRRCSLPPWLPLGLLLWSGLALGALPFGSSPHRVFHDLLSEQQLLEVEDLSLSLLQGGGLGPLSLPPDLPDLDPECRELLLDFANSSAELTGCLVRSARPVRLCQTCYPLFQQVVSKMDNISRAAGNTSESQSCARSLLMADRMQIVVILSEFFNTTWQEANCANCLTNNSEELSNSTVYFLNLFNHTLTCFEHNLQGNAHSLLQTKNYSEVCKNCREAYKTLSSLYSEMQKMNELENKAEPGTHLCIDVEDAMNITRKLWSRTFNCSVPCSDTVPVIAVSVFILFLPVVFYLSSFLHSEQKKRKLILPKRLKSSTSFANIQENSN
Neutral alpha-glucosidase AB, sequence (Q14697 whole entry, the tested form may be a part): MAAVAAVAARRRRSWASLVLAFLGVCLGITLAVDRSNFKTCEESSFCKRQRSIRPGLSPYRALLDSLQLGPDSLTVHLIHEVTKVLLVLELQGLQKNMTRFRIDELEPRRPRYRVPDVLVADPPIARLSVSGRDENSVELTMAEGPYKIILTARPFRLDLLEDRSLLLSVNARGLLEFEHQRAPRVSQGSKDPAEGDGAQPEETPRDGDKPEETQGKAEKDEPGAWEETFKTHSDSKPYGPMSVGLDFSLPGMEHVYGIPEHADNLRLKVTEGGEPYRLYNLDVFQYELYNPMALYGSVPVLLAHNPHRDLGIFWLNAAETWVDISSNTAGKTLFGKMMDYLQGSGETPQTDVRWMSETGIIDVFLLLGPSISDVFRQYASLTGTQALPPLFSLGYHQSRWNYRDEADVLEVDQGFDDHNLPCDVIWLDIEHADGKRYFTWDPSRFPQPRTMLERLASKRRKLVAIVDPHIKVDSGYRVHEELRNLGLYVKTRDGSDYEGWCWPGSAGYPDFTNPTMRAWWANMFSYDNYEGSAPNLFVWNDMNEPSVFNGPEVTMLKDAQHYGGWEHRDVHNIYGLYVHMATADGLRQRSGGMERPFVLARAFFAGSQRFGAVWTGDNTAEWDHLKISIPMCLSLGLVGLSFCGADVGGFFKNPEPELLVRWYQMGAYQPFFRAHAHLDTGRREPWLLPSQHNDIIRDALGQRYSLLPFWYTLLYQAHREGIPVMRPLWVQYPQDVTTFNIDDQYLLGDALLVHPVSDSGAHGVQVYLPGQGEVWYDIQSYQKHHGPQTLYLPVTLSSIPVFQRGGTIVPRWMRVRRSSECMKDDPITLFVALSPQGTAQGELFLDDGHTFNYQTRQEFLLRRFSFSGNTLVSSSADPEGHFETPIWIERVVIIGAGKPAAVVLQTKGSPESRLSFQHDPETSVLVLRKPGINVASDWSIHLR
Neurofascin, sequence (Q810U3 whole entry): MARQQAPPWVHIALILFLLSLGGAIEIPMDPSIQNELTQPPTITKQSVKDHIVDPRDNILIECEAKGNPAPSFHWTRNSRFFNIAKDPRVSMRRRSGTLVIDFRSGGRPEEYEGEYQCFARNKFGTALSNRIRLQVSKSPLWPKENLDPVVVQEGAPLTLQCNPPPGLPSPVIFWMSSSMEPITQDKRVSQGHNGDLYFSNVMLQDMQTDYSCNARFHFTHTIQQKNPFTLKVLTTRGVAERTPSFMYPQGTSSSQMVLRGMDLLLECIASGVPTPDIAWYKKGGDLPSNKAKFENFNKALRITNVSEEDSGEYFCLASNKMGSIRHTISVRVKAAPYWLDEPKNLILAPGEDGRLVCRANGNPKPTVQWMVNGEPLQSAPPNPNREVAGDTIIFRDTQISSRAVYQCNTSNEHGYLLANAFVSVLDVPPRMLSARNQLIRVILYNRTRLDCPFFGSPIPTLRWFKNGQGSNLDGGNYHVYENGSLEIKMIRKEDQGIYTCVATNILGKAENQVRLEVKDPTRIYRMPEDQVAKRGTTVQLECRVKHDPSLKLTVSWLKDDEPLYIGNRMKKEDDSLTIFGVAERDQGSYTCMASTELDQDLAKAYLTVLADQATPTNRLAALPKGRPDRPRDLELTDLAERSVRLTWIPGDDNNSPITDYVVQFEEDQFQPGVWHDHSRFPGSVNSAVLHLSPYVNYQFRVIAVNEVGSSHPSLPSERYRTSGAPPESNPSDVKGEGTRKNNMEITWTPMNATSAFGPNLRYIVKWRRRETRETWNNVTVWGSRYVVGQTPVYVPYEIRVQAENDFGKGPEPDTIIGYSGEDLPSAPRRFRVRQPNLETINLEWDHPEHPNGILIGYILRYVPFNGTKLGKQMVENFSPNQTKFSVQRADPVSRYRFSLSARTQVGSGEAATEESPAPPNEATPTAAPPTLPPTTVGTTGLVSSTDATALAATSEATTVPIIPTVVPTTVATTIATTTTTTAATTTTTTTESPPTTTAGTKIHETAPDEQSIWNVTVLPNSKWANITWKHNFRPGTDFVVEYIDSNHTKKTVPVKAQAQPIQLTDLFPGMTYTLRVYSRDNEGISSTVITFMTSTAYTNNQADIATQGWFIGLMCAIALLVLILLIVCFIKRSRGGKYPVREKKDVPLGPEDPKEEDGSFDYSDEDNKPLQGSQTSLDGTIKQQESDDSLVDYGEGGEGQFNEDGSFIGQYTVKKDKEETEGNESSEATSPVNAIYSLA
Neuronal pentraxin receptor, sequence (Q99J85 whole entry): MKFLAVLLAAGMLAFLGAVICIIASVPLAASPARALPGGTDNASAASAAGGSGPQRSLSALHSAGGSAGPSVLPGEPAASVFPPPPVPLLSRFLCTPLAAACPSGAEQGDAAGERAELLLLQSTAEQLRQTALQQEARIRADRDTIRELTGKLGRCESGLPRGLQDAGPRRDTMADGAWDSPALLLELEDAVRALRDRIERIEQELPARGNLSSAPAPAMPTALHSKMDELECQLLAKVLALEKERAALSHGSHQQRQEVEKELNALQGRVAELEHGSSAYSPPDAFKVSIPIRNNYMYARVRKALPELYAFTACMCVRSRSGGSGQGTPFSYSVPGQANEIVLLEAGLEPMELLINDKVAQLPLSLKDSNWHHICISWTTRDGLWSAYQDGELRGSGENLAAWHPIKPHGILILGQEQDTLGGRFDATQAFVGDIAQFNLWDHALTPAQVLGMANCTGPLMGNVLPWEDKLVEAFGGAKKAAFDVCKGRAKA
Proteasome subunit alpha type-6 (UniProt Q9QUM9), sequence (Q9QUM9 whole entry): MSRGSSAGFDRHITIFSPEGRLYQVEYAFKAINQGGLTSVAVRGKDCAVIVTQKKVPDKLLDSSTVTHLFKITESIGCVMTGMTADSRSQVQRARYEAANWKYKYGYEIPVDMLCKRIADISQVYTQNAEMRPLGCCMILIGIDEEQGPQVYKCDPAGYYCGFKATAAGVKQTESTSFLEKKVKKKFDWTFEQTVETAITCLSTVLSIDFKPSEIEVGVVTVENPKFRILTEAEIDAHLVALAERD

Substance: Dihydrolipoyl dehydrogenase, mitochondrial, P09622
- listed as a hit [1]: yes

Substance: Contactin-associated protein 1, O54991
- listed as a hit [2]: yes

Substance: Neuronal pentraxin-1, Q62443
- listed as a hit [3]: yes

Substance: Septin-7, O55131
- listed as a hit [4]: yes
- listed as a hit [5]: yes
- listed as a hit [6]: yes
- listed as a hit [7]: yes
- listed as a hit [8]: yes

Substance: Calreticulin, P27797
- listed as a hit [9]: yes

Substance: Splicing factor, proline- and glutamine-rich, Q8VIJ6
- listed as a hit [10]: yes

Substance: Hexokinase-1, P19367
- listed as a hit [11]: yes

Substance: Non-selective voltage-gated ion channel VDAC2, P45880
- listed as a hit [12]: yes

Substance: Nucleosome assembly protein 1-like 1, P28656
- listed as a hit [13]: yes

Substance: H(+)/Cl(-) exchange transporter 7, P51798
- listed as a hit [14]: yes

Substance: Protein disulfide-isomerase A4, P13667
- listed as a hit [15]: yes

Substance: Peroxiredoxin-1, P35700
- listed as a hit [16]: yes

Substance: Peroxiredoxin-1, Q06830
- listed as a hit [17]: yes

Substance: Catalase, P04040
- listed as a hit [18]: yes

Substance: Phosphoglycerate mutase 2, O70250
- listed as a hit [19]: yes

Substance: Plasma membrane calcium-transporting ATPase 1, G5E829
- listed as a hit [20]: yes

Substance: ATP-dependent clpX-like chaperone, mitochondrial, O76031
- listed as a hit [21]: yes

Substance: Voltage-gated potassium channel subunit beta-2, P62482
- listed as a hit [22]: yes

Substance: Prefoldin subunit 1, O60925
- listed as a hit [23]: yes

Substance: Glycerol-3-phosphate dehydrogenase, mitochondrial, P43304
- listed as a hit [24]: yes

Substance: Proteasome activator complex subunit 1, P97371
- listed as a hit [25]: yes

Substance: Proteasome subunit alpha type-2, P25787
- listed as a hit [26]: yes

Substance: Proteasome subunit alpha type-2, P49722
- listed as a hit [27]: yes

Substance: Proteasome subunit alpha type-4, Q9R1P0
- listed as a hit [28]: yes
